Among the test systems are SN12C renal; UO-31 renal; TK-10 renal; CAKI-1 renal; A498 renal; CCRF-CEM leukemia; MOLT-4 leukemia; SR leukemia; RPMI-8226 leukemia; OVCAR-8 ovarian; OVCAR-5 ovarian; OVCAR-4 ovarian; SK-OV-3 ovarian; IGROV1 ovarian; OVCAR-3 ovarian; HS 578T breast; NCI/ADR-RES ovarian; ACHN renal.
What all share (test): NCI-60 one-dose screen, 48 h (100 = growth as untreated, 0 = no growth, -100 = all killed)
Conditions in all cases: 10 µM unless noted

The panel holds about 83,000 compounds, 20% with a hit somewhere; the sample as a whole holds those more often.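 Negative percent growth values reflect cell death: -40 means 40% of the cells present at the start died, and -100 means all died.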 A number with no mark means an inactive call. The source made the active and inactive calls. The calls were made as follows: active = growth percent below 10; inactive = the rest.

Consider `NC1=CSC2=N/C(=C\c3ccc(Cl)cc3)C(=O)N12`, for which the growth in the assay on SN12C renal was 76.8%; with UO-31 renal, 58.2%; with TK-10 renal it was 72.8%; with CAKI-1 renal it was 38.8%; in the assay with A498 renal it was 65.6%; in the assay on CCRF-CEM leukemia, -13.5% (active). In addition, the growth was 8.12% (active) in the assay on MOLT-4 leukemia; -2.29% (active) in the assay on SR leukemia; 39.9% in the assay with RPMI-8226 leukemia; 72.3% in the assay on OVCAR-8 ovarian; 105% in the assay with OVCAR-5 ovarian; 84.1% in the assay with OVCAR-4 ovarian. Further, the growth with SK-OV-3 ovarian is 89.3%; with IGROV1 ovarian, 79.2%; in the assay with OVCAR-3 ovarian, 71.6%; in the assay on HS 578T breast, 101%; in the assay with NCI/ADR-RES ovarian, 76.1%.
For `CCCCCN(CCCCC)CCC[C@@H](C)[C@H]1CC[C@H]2[C@@H]3[C@H](OCCCN)C[C@@H]4C[C@H](OCCCN)CC[C@]4(C)[C@H]3C[C@H](OCCCN)[C@]12C`, the growth was 54.3% with SN12C renal; 65.2% with UO-31 renal; 75.8% with CAKI-1 renal; 92.8% in the assay on A498 renal; 15.3% in the assay on CCRF-CEM leukemia; 41.1% in the assay with MOLT-4 leukemia. In addition, the growth in the assay with SR leukemia is 19.2%; in the assay with RPMI-8226 leukemia, -17.7% (active); in the assay with OVCAR-8 ovarian it was 55.3%; with OVCAR-5 ovarian, 66.2%; in the assay with OVCAR-4 ovarian, 85.2%; with SK-OV-3 ovarian, 93.2%. The growth in the assay with IGROV1 ovarian was 29.6%; with OVCAR-3 ovarian it was 107%; in the assay with HS 578T breast, 66.9%; with NCI/ADR-RES ovarian, 76%.
For the molecule `O=C1Nc2ccccc2C12CC(c1ccc(Cl)cc1)=NN2` (configuration not stated), the growth in the assay on SN12C renal is 88.8%; in the assay on UO-31 renal, 69.2%; with TK-10 renal, 115%; with ACHN renal, 91%; in the assay on CAKI-1 renal, 74.6%; in the assay with A498 renal, 99.6%. For the same molecule, the growth with CCRF-CEM leukemia was 88.3%; with MOLT-4 leukemia, 83.8%; in the assay with SR leukemia, 86.2%; in the assay on RPMI-8226 leukemia it was 77.8%; with OVCAR-8 ovarian, 95.2%; in the assay on OVCAR-5 ovarian, 95.8%. The growth with OVCAR-4 ovarian is 98.6%; with SK-OV-3 ovarian, 107%; with IGROV1 ovarian, 101%; in the assay with OVCAR-3 ovarian, 116%; in the assay with HS 578T breast, 107%; in the assay with NCI/ADR-RES ovarian, 108%.
For the molecule `COc1ccc(/C=C2\N=C3SC=C(N)N3C2=O)cc1`, the growth is 20.4% in the assay with SN12C renal; -4.09% (active) in the assay with UO-31 renal; 19.5% with TK-10 renal; 33% in the assay on ACHN renal; -33% (active) in the assay with CAKI-1 renal; 5.67% (active) in the assay on A498 renal. The growth with CCRF-CEM leukemia is -40.2% (active); with MOLT-4 leukemia, -15.9% (active); in the assay on SR leukemia, -21.3% (active); with RPMI-8226 leukemia, -28.8% (active); in the assay on OVCAR-8 ovarian, 35.7%; with OVCAR-4 ovarian, 21.5%. Besides, the growth in the assay on SK-OV-3 ovarian is 45.6%; in the assay on IGROV1 ovarian, 9.81% (active); with HS 578T breast, 50.4%; in the assay with NCI/ADR-RES ovarian, 42.3%.
`CC(=O)N1CC(Nc2ccc(OC(F)(F)F)cc2)=CC1=O`: the growth is 56.7% with SN12C renal; 65.7% with UO-31 renal; 51.9% in the assay on TK-10 renal; 30% in the assay on CAKI-1 renal; 11% with CCRF-CEM leukemia; 27.1% in the assay on MOLT-4 leukemia. Besides, the growth is 25.3% with SR leukemia; 21.9% in the assay on RPMI-8226 leukemia; 26.1% with OVCAR-8 ovarian; 92.6% in the assay with OVCAR-5 ovarian; 87.2% in the assay with OVCAR-4 ovarian; 31.3% with SK-OV-3 ovarian. Besides, the growth in the assay with IGROV1 ovarian is 50.3%; in the assay on OVCAR-3 ovarian it was 9.26% (active); in the assay on HS 578T breast it was 38.9%; in the assay with NCI/ADR-RES ovarian, 15.4%.
As to `O=C(CN1CCOCC1)Nc1ccc(Cn2nnc3c2C(=O)c2nnn(Cc4ccc(NC(=O)CN5CCOCC5)cc4)c2C3=O)cc1`, the growth was -32.1% (active) in the assay on SN12C renal; 85.3% in the assay on UO-31 renal; 79.7% with TK-10 renal; 58.7% with ACHN renal; 72.9% with CAKI-1 renal; -39.8% (active) in the assay with A498 renal. Moreover, the growth in the assay on CCRF-CEM leukemia was -21.4% (active); in the assay on MOLT-4 leukemia, -41.8% (active); with SR leukemia, -21.3% (active); with RPMI-8226 leukemia, -18.9% (active); in the assay with OVCAR-8 ovarian it was -58.3% (active); with OVCAR-5 ovarian, -21.9% (active). Also, the growth was -93.4% (active) in the assay with OVCAR-4 ovarian; 0.088% (active) in the assay on SK-OV-3 ovarian; -41.4% (active) in the assay on IGROV1 ovarian; 11.6% with HS 578T breast; 103% with NCI/ADR-RES ovarian.
For `CC1=C(NCCN2CCCC2)C(=O)c2c(OCc3ccc(C(F)(F)F)cc3)cccc2C1=O`, the growth is 86.1% in the assay on SN12C renal; 62.1% with UO-31 renal; 91.8% with TK-10 renal; 92.6% in the assay on ACHN renal; 59.9% in the assay with CAKI-1 renal; 1.19% (active) in the assay with CCRF-CEM leukemia. The growth is 12.2% in the assay on MOLT-4 leukemia; -15.7% (active) in the assay with SR leukemia; 29.7% in the assay on RPMI-8226 leukemia; 77% in the assay on OVCAR-8 ovarian; 90.1% in the assay with OVCAR-5 ovarian; 84.7% in the assay with OVCAR-4 ovarian. The growth was 95.6% in the assay with SK-OV-3 ovarian; 89.1% in the assay with IGROV1 ovarian; 83.6% with OVCAR-3 ovarian; 87.6% with HS 578T breast; 87.5% in the assay on NCI/ADR-RES ovarian.

Source of the values: PubChem BioAssay (NCI).
